This is an account of results in the supplement of paper PMC11417369.

Over roughly 25,000 sequences, “ln(normalized median fluorescence intensity)” has its median near 9.7; the highest 2% begin near 11. The sample holds the highest values, similar sequences and a random draw of the others, so the mix is not that of the screen.

The assay deals with PfAP2-HC AP2 domain (GST-tagged). The assay can be described thus: gcPBM binding intensity (ln(normalized median fluorescence intensity)); higher = stronger DNA binding. The essentials:
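The highest Masliner-normalised natural-log median intensity across replicate spots of either probe orientation is reported as binding intensity. GST-tagged P. falciparum DNA-binding domains expressed in E. coli were applied for 1 h to an Agilent 4 × 180k array of primer-extended double-stranded 36-bp intergenic genomic probes plus negative controls, and bound protein was detected with Alexa488 anti-GST antibody and scanned at 488 nm.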
Consider “TATGTTTTTCGGTATGCATGCATATGCTTAATAATA [TGCATGCA_site184]”, for which the “gcPBM binding intensity (ln)” value stood at 9.55.

Consider “ATAATCCACAAGCACACACACACACCCATATATATA [CACACA_site1268]”, for which the “gcPBM binding intensity (ln)” value is 10.6.

As for “TATTGTAAGAAAGGCACACAGATAAAATTATTATAT [CACACA_site2921]”, the “gcPBM binding intensity (ln)” value was determined as 9.87.

For the sequence “AAGTATTATATATTTTGTACATATATAAAACCACAA [XGTACX_site5508]”, the “gcPBM binding intensity (ln)” value is 9.61.

On to “AAAAATTTGGCATACACACACACACCGACACAGACA [CACACA_site4489]”, for which the “gcPBM binding intensity (ln)” value is 10.5.

“TTGTTTTTTTTTTCTATAAGCATAAAAATGATATAA [XGTACX_negctrl_site356]”: the “gcPBM binding intensity (ln)” value worked out at 9.27.

“TATATAACTAAAATAACACACATATATAAAAATATA [CACACA_site7416]”: the “gcPBM binding intensity (ln)” value was determined as 9.88.

Take “TGGAAAATTATAAGGTGTACATATAAGCTATTATAT [XGTACX_site118]”: the “gcPBM binding intensity (ln)” value worked out at 9.63.

Turning to “AGAGAGAAAGCTATAACATGCAACAATTTTTAGAAA [TGCATGCA_site95]”, the “gcPBM binding intensity (ln)” value came out at 9.63.

“TATATATATATATATACACACATATATATATTTATA [CACACA_site627]”: the “gcPBM binding intensity (ln)” value amounted to 10.2.

Regarding “AATAAGCATAGACACACACACAAAAAAAAAAAAAAA [CACACA_site6476]”, the “gcPBM binding intensity (ln)” value turned out to be 10.1.

For “TAAAAAGGAAAACACACACACACATATATATATATA [CACACA_site3588]”, the “gcPBM binding intensity (ln)” value stood at 11.4.

For the sequence “AACAAACACGGACACACACACACACTAGAATGATTA [CACACA_site5364]”, the “gcPBM binding intensity (ln)” value came to 10.7.

“ATAGTATACAGACACACACACACACGGATATAAATA [CACACA_site6914]”: the “gcPBM binding intensity (ln)” value amounted to 10.6.

“AAAAAAAAAAGACACACACACATATAAATATAAATA [CACACA_site6899]”: the “gcPBM binding intensity (ln)” value worked out at 11.5.

“TAAAATATATAAAACTGTACATTTTAAAGGCACAAC [XGTACX_site8342]”: the “gcPBM binding intensity (ln)” value amounted to 9.98.

As to “ATCTTATATGATCACACACACACGCACAAAACAGAA [CACACA_site4913]”, the “gcPBM binding intensity (ln)” value is 10.4.

Take “TAGACTCCCAGACACACACACACACCCATATAATAT [CACACA_site593]”: the “gcPBM binding intensity (ln)” value amounted to 10.5.

For the sequence “TATATATATATATATGCATGTACATATATTTGTTAT [TGCATGCA_site379]”, the “gcPBM binding intensity (ln)” value was 10.4.

For “ATAGTATACGGACACACACACACACCGATATATATA [CACACA_site5032]”, the “gcPBM binding intensity (ln)” value came to 11.2.

In the case of “TTGAGAAAAATTAATGGTACACATATTATAAGTATA [XGTACX_site6539]”, the “gcPBM binding intensity (ln)” value was 9.7.

As to “AAAAAAAAAAAACATACACACAAATAAATACATACA [CACACA_site6073]”, the “gcPBM binding intensity (ln)” value was found to be 10.1.

Take “CACAGACACGGACACACACACATATATATATATATA [CACACA_site5248]”: the “gcPBM binding intensity (ln)” value was determined as 10.4.

For the sequence “AATTCACATGTGAACTAAAAGAATATTATATATATA [CACACA_negctrl_site1632]”, the “gcPBM binding intensity (ln)” value was determined as 9.55.
